Data taken from article PMC5540273 (PLoS ONE, 2017).

How the values were obtained:
Settings in all cases: concentration: 1 μM, replicates: in singlicate; n = 1
KIT-autoinhibited = system: KIT-autoinhibited
KIT = system: KIT
LATS1 = system: LATS1
LATS2 = system: LATS2
LCK = system: LCK
LIMK1 = system: LIMK1
LIMK2 = system: LIMK2
LKB1 = system: T1, LKB1
T1 construct: gene STK11

LOK = system: T2, LOK
T2 construct: gene STK10

LRRK2 = system: LRRK2
LTK = system: LTK
LYN = system: LYN
LZK = system: T3, LZK
T3 construct: gene MAP3K13

MAK = system: MAK
MAP3K15 = system: MAP3K15
MAP3K1 = system: MAP3K1
MAP3K2 = system: MAP3K2
MAP3K3 = system: MAP3K3
MAP3K4 = system: MAP3K4
MAP4K2 = system: MAP4K2
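Note: KINOMEscan kinase panel screen.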

SMILES	%Inh (KIT-autoinhibited)	%Inh (KIT)	%Inh (LATS1)	%Inh (LATS2)	%Inh (LCK)	%Inh (LIMK1)	%Inh (LIMK2)	%Inh (LKB1)	%Inh (LOK)	%Inh (LRRK2)	%Inh (LTK)	%Inh (LYN)	%Inh (LZK)	%Inh (MAK)	%Inh (MAP3K15)	%Inh (MAP3K1)	%Inh (MAP3K2)	%Inh (MAP3K3)	%Inh (MAP3K4)	%Inh (MAP4K2)
Nc1nccc(-c2c(-c3ccc(F)cc3)ncn2C2CCN(CC(F)(F)F)CC2)n1 [SB-236560]	11%	0%	0%	69%	0%	5%	0%	0%	2%	0%	100%	13%	7%	29%	0%	0%	0%	0%	0%	0%
O=C(NCCNc1ccnc(Nc2ccc(F)cc2)n1)Nc1ccccc1F [GSK1379880]	0%	48%	0%	0%	15%	0%	0%	0%	0%	0%	0%	0%	0%	0%	14%	0%	0%	0%	29%	0%
COc1cc(Nc2nccc(N3CCC(NC(=O)c4cccc(NC(C)=O)c4)C3)n2)cc(OC)c1OC (centres unmarked) [GSK1379754]	8%	70%	0%	0%	30%	16%	0%	0%	0%	12%	20%	1%	0%	18%	0%	0%	10%	0%	14%	0%
O=C(NCCNc1ccnc(Nc2ccc(F)cc2)n1)c1cc2ccccc2s1 [GSK1379874]	0%	0%	0%	0%	12%	0%	25%	1%	0%	0%	0%	0%	0%	23%	0%	0%	0%	0%	0%	0%
CN(C(=O)c1ccc(-c2cc(-c3c[nH]nc3-c3ccccn3)ccn2)cc1)C1CCOCC1 [GW810083]	0%	0%	0%	2%	0%	0%	0%	16%	0%	0%	0%	0%	0%	6%	0%	0%	0%	0%	0%	0%
NS(=O)(=O)c1cccc(-c2ccc3nccc(-c4cccc(S(N)(=O)=O)c4)c3c2)c1 [GW867253]	25%	0%	0%	0%	0%	0%	0%	0%	2%	0%	0%	0%	1%	0%	0%	8%	15%	0%	12%	9%
COc1cc2ncn(-c3cc(OCc4sccc4Cl)c(C(N)=O)s3)c2cc1OC [GSK448459]	0%	31%	47%	0%	34%	4%	0%	0%	99.1%	0%	0%	0%	0%	7%	0%	88%	10%	0%	0%	20%
NCC(NC(=O)c1cc(-c2cn[nH]c2)c(-c2ccnc3[nH]ccc23)s1)c1ccccc1.O=C(O)C(F)(F)F.O=C(O)C(F)(F)F (centres unmarked) [GSK1325775]	0%	26%	59%	91.1%	4%	0%	28%	57%	0%	3%	0%	0%	0%	16%	21%	12%	8%	0%	20%	84%
CCn1cnc2c(N)ncnc21 [GW345098]	7%	20%	0%	21%	5%	26%	27%	26%	25%	0%	16%	0%	3%	0%	6%	18%	9%	20%	11%	19%
c1ccc(-c2cc(-c3c[nH]nc3-c3ccccn3)ccn2)cc1 [GW576604]	0%	9%	0%	0%	0%	0%	0%	17%	0%	0%	19%	0%	10%	0%	0%	0%	0%	0%	0%	0%
